# Inconclusive results are not listed. Where a call stands in place of a potency, no number is given. Calls of active or inactive are those of the source. Calls come from the whole dose curve; as a rule, active = well fitted inhibition curve with a large enough effect in the signal ratio in the repeat runs, with a control signal flat; inconclusive = weak or mixed curves, or effect the other way; inactive = flat fitted curve, though single readings scatter; the % refers to the signal ratio.
# Target: D(2) dopamine receptor (Homo sapiens) (UniProt P14416)
# Assay: Dopamine D2 receptor (DRD2) small molecule antagonists, cell-based qHTS assay (AID 1963595)
# Details: HEK293-DRD2 cAMP HTRF antagonist mode; series mostly up to 92.4 µM
# Source text: National Center for Advancing Translational Sciences [NCATS]
# Division of Preclinical Innovation [DPI]
# U.S. Environmental Protection Agency [EPA]
# National Institutes of Environmental Health Sciences [NIEHS]
# National Toxicology Program [NTP]
# U.S. Food and Drug Administration [FDA]
# DRD2 is the D2 subtype of the dopamine receptor, which is coupled to Gi subtype of G protein-coupled receptor. This G protein-coupled receptor inhibits adenylyl cyclase activity. The DRD2-HEK293 cell line stably expressing D2 dopamine receptor can be used for screening agonists and antagonists of interactions between D2 and its ligands. The Hek293-DRD2 cAMP assay is based on HTRF technology. It measures changes of cAMP accumulation in response to Gi coupled GPCR activation or inhibition.
# Tox21 Assay Protocol Summary:
# DRD2-Hek293 cells were dispensed at 600 cells/3uL/well in 1536-well white plates using a Multidrop Dispenser. After the assay plates were incubated at a 37 C/5% CO2 incubator for 24 h, 1 uL of Ro20-1724 at final concentration of 0.1 mM was transferred to the assay plate by a Flying Reagent Dispenser. Following Ro20-1724 addition, 23 nL of compound dissolved in DMSO, positive controls or DMSO only was added to the assay plates via Wako pintool station. The assay plates were incubated at room temperature for 10 min. Next, 1 uL of mixture of NKH477 (final concentration at 200 nM) and quinpirole (final concentration at 12 nM) was added into the plates. After the assay plates were incubated at room temperature for an additional 30 min, 2.5 ul/well of cAMP-d2 and 2.5 ul/well of anti-cAMP-cryptate were added respectively into the assay plates using a Flying Reagent Dispenser. The plates were incubated at room temperature for 1 h. The fluorescence intensity in the plates was measured at 340 nm excitation and 665 & 620 nm emission by an Envision plate reader.
# Potency is the fitted concentration of half-maximal effect.
# Sequence of D(2) dopamine receptor (Homo sapiens) (P14416 whole entry, looked up): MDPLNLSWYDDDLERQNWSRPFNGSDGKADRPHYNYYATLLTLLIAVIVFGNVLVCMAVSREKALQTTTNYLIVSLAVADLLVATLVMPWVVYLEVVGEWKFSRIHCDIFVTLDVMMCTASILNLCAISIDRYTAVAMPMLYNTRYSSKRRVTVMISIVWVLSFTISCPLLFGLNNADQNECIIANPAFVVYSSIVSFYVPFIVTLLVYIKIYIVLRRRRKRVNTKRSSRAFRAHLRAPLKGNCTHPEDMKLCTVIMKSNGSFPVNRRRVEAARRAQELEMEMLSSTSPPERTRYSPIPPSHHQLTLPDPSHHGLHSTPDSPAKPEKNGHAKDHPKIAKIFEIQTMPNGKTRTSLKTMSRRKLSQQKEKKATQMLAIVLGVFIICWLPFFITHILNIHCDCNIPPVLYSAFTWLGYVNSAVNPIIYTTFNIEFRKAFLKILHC
row,SMILES,Potency
1,Cc1cc(O)c2ccccc2c1O,inactive
2,O=C(O)COCCN1CCN(C(c2ccccc2)c2ccc(Cl)cc2)CC1 (stereo not given),inactive
3,Cc1ccc2nc(-c3ccc(N)cc3)sc2c1S(=O)(=O)O,inactive
4,Cc1c(Cl)cccc1Cl,inactive
5,CCN(CC)CC,inactive
6,CCCCN1C(=O)[C@@H]([C@H](O)C2CCCCC2)NC(=O)C12CCN(Cc1ccc(Oc3ccc(C(=O)O)cc3)cc1)CC2,inactive
7,CC1=Nc2ccc3ccccc3c2C1(C)C,inactive
8,Nc1ccc2ccccc2c1S(=O)(=O)O,inactive
9,CCC(C)c1cc(C(C)(C)C)c(O)c(C(C)(C)C)c1 (stereo not given),inactive
10,CCCCCCCCC(CO)CCCCCC (stereo not given),inactive
11,CCC(C)O (stereo not given),inactive
12,NC(=O)Nc1nc2ccccc2[nH]1,inactive
13,CN(C)c1ccc(SC#N)cc1,inactive
14,O=C1NC(=O)c2cc([N+](=O)[O-])ccc21,inactive
15,CC(C)COC(=O)CCCCC(=O)OCC(C)C,inactive
16,Clc1cccc(-c2cc(Cl)cc(Cl)c2)c1,inactive
17,COc1ccc(CCN(C)CCCC(C#N)(c2ccc(OC)c(OC)c2)C(C)C)cc1OC (stereo not given),inactive
18,OC[C@H]1O[C@@H]2O[C@H]3[C@H](O)[C@@H](O)[C@@H](O[C@H]4[C@H](O)[C@@H](O)[C@@H](O[C@H]5[C@H](O)[C@@H](O)[C@@H](O[C@H]6[C@H](O)[C@@H](O)[C@@H](O[C@H]7[C@H](O)[C@@H](O)[C@@H](O[C@H]8[C@H](O)[C@@H](O)[C@@H](O[C@H]9[C@H](O)[C@@H](O)[C@@H](O[C@H]1[C@H](O)[C@H]2O)O[C@@H]9CO)O[C@@H]8CO)O[C@@H]7CO)O[C@@H]6CO)O[C@@H]5CO)O[C@@H]4CO)O[C@@H]3CO,inactive
19,C=C[Si](OC(C)=O)(OC(C)=O)OC(C)=O,inactive
20,COc1ccc(/C=N/NC(=O)c2ccncc2)cc1OC,inactive

row,SMILES,Potency
1,O=C(O)c1nc(Cl)c(Cl)c(Cl)c1Cl,inactive
2,Cc1ccccc1N=C(N)N=C(N)N,inactive
3,O/N=C/C=N/O,inactive
4,O=c1[nH]c2ccccc2n1CCCN1CCN(C(c2ccccc2)c2ccccc2)CC1,11.9 µM (active)
5,CC(C)(C)c1ccc(C(=O)O)cc1,inactive
6,Cc1[nH]cnc1C[C@H]1CCc2c(C)c3ccccc3n2C1=O,53.1 µM (active)
7,Cc1ccc(Br)cc1,inactive
8,CC(C)CO,inactive
9,CCCC(=O)OC[C@@H](OC(=O)CCC)[C@@H](OC(=O)CCC)[C@H](Cn1c2nc(=O)[nH]c(=O)c-2nc2cc(C)c(C)cc21)OC(=O)CCC,inactive
10,CC[C@H]1CC[C@H](NCc2cc3c(cc2OC)[C@H]2C[C@H]2C(=O)N3C)[C@H](c2ccccc2)N1,inactive
11,C=CC(=O)N1CCOCC1,inactive
12,CN(C(=O)CN(CCO)CC(=O)N(C)C(C)(C)Cc1ccccc1)C(C)(C)Cc1ccccc1,inactive
13,O=S(c1cc(Cl)cc(Cl)c1O)c1cc(Cl)cc(Cl)c1O,inactive
14,CO[C@]1(NC(=O)CSC(F)F)C(=O)N2C(C(=O)O)=C(CSc3nnnn3CCO)CO[C@H]21,inactive
15,O=[N+]([O-])c1ccc(O/N=C/c2cc(Br)c(O)c(Br)c2)c([N+](=O)[O-])c1,inactive
16,NS(=O)(=O)c1cc2c(cc1Cl)NC(CSCc1ccccc1)=NS2(=O)=O,inactive
17,C=CCCCCCCCCOC(C)=O,inactive
18,CC[N+](C)(CC)CC,inactive
19,Cc1cc(Cl)c(C)cc1Cl,inactive
20,O=c1cc(-c2ccc(O)cc2)oc2cc(O)cc(O)c12,inactive
